Reference: PubChem BioAssay AID1159580 (chemical genetic matrix, 2015)
The campaign covered roughly 5,500 compounds. About 2,000 (36%) were called active. Another 18% or so got no clear call; they are omitted. Rule as the data show it: active = normalized growth mostly below about 0.91 (no sharp cut-off); inconclusive = no clear call, values can overlap the other calls; inactive = mostly above about 0.92. This is one part of the list.

Assay: chemical genetic growth profiling, strain panel (AID 1159580);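 also: tested at 20 µM; growth read once vehicle control cultures reached saturation at 30 °C; 1 = growth at the plate median or of vehicle wells; lower values mean less growth of the strain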
Conditions: growth OD
[1] = S. cerevisiae deletion strains, locus YDL101C, strain DUN1, stronger effect = lower value
[2] = S. cerevisiae deletion strains, locus YHR030C, strain SLT2, stronger effect = lower value

Measured: normalized growth

C(=C(c1ccccc1)c1ccccc1)N1CCC1
inactive: S. cerevisiae deletion strains, locus YAL013W, strain DEP1, stronger effect = lower value 1 | S. cerevisiae deletion strains, locus YBR229C, strain ROT2, stronger effect = lower value 0.993 | [1] 0.96 | S. cerevisiae deletion strains, locus YDL134C, strain PPH21, stronger effect = lower value 1.01 | S. cerevisiae deletion strains, locus YDR150W, strain NUM1, stronger effect = lower value 0.87 | S. cerevisiae deletion strains, locus YEL061C, strain CIN8, stronger effect = lower value 0.99 | S. cerevisiae deletion strains, locus YGR078C, strain PAC10, stronger effect = lower value 0.997 | S. cerevisiae deletion strains, locus YGR229C, strain SMI1, stronger effect = lower value 1 | [2] 0.972 | S. cerevisiae deletion strains, locus YHR087W, strain rtc3, stronger effect = lower value 0.984 | S. cerevisiae deletion strains, locus YJL187C, strain SWE1, stronger effect = lower value 1 | S. cerevisiae deletion strains, locus YJR043C, strain POL32, stronger effect = lower value 1 | S. cerevisiae deletion strains, locus YJR075W, strain HOC1, stronger effect = lower value 0.984 | S. cerevisiae deletion strains, locus YLR039C, strain RIC1, stronger effect = lower value 1.01 | S. cerevisiae deletion strains, locus YLR058C, strain SHM2 (second series), stronger effect = lower value 0.998 | S. cerevisiae deletion strains, locus YLR085C, strain ARP6, stronger effect = lower value 0.998 | S. cerevisiae deletion strains, locus YLR262C, strain YPT6, stronger effect = lower value 1.02 | S. cerevisiae deletion strains, locus YML094W, strain GIM5, stronger effect = lower value 0.975 | S. cerevisiae deletion strains, locus YMR219W, strain ESC1, stronger effect = lower value 0.988 | S. cerevisiae deletion strains, locus YMR263W, strain SAP30, stronger effect = lower value 0.987 | S. cerevisiae deletion strains, locus YMR307W, strain GAS1, stronger effect = lower value 1.02 | S. cerevisiae deletion strains, locus YNL153C, strain GIM3, stronger effect = lower value 0.988 | S. cerevisiae deletion strains, locus YNL298W, strain CLA4 (second series), stronger effect = lower value 1 | S. cerevisiae deletion strains, locus YNL322C, strain KRE1, stronger effect = lower value 0.991 | S. cerevisiae deletion strains, locus YNR030W, strain Alg12, stronger effect = lower value 1.03 | S. cerevisiae deletion strains, locus YPL055C, strain LGE1, stronger effect = lower value 0.854 | S. cerevisiae deletion strains, locus YPL241C, strain CIN2, stronger effect = lower value 0.9 | S. cerevisiae deletion strains, locus YPR135W, strain CTF4, stronger effect = lower value 1.03 | S. cerevisiae strains, strain wild type, stronger effect = lower value 1.01

O=C(NOC(=O)c1ccccc1)c1ccccc1
active: S. cerevisiae deletion strains, locus YAR019C, strain CDC15, stronger effect = lower value 0.0906 | S. cerevisiae deletion strains, locus YBL105C, strain PKC1, stronger effect = lower value 0.0874 | S. cerevisiae deletion strains, locus YBR135W, strain CKS1, stronger effect = lower value 0.0902 | S. cerevisiae deletion strains, locus YBR136W, strain MEC1, stronger effect = lower value 0.0871 | S. cerevisiae deletion strains, locus YBR160W, strain CDC28, stronger effect = lower value 0.091 | S. cerevisiae deletion strains, locus YDL017W, strain CDC7, stronger effect = lower value 0.0875 | S. cerevisiae deletion strains, locus YDL028C, strain MPS1, stronger effect = lower value 0.0868 | [1] 0.102 | S. cerevisiae deletion strains, locus YDL108W, strain KIN28, stronger effect = lower value 0.0859 | S. cerevisiae deletion strains, locus YDL132W, strain cdc53, stronger effect = lower value 0.0913 | S. cerevisiae deletion strains, locus YDL214C, strain PRR2, stronger effect = lower value 0.0898 | S. cerevisiae deletion strains, locus YDR052C, strain DBF4, stronger effect = lower value 0.0867 | S. cerevisiae deletion strains, locus YDR054C, strain cdc34, stronger effect = lower value 0.0943 | S. cerevisiae deletion strains, locus YDR226W, strain ADK1, stronger effect = lower value 0.0848 | S. cerevisiae deletion strains, locus YDR477W, strain SNF1, stronger effect = lower value 0.0987 | S. cerevisiae deletion strains, locus YER123W, strain YCK3, stronger effect = lower value 0.0956 | S. cerevisiae deletion strains, locus YER133W, strain GLC7, stronger effect = lower value 0.0938 | S. cerevisiae deletion strains, locus YFL009W, strain cdc4, stronger effect = lower value 0.093 | S. cerevisiae deletion strains, locus YFL029C, strain CAK1, stronger effect = lower value 0.089 | S. cerevisiae deletion strains, locus YFR003C, strain YPI1, stronger effect = lower value 0.0861 | S. cerevisiae deletion strains, locus YFR019W, strain FAB1, stronger effect = lower value 0.101 | S. cerevisiae deletion strains, locus YFR028C, strain CDC14, stronger effect = lower value 0.0859 | S. cerevisiae deletion strains, locus YGR040W, strain KSS1, stronger effect = lower value 0.103 | S. cerevisiae deletion strains, locus YGR052W, strain FMP48, stronger effect = lower value 0.111 | S. cerevisiae deletion strains, locus YGR092W, strain DBF2, stronger effect = lower value 0.104 | [2] 0.114 | S. cerevisiae deletion strains, locus YHR079C, strain IRE1, stronger effect = lower value 0.112 | S. cerevisiae deletion strains, locus YHR082C, strain KSP1, stronger effect = lower value 0.153 | S. cerevisiae deletion strains, locus YHR205W, strain SCH9, stronger effect = lower value -0.00347 | S. cerevisiae deletion strains, locus YIL147C, strain SLN1, stronger effect = lower value 0.0859 | S. cerevisiae deletion strains, locus YJL095W, strain BCK1, stronger effect = lower value 0.107 | S. cerevisiae deletion strains, locus YJL128C, strain PBS2, stronger effect = lower value 0.097 | S. cerevisiae deletion strains, locus YJL157C, strain FAR1, stronger effect = lower value 0.0897 | S. cerevisiae deletion strains, locus YJR016C, strain ILV3, stronger effect = lower value 0.0894 | S. cerevisiae deletion strains, locus YJR066W, strain TOR1 (second series), stronger effect = lower value 0.0928 | S. cerevisiae deletion strains, locus YJR066W, strain TOR1, stronger effect = lower value 0.133 | S. cerevisiae deletion strains, locus YKL048C, strain ELM1, stronger effect = lower value 0.111 | S. cerevisiae deletion strains, locus YKL067W, strain YNK1, stronger effect = lower value 0.0892 | S. cerevisiae deletion strains, locus YKL101W, strain HSL1, stronger effect = lower value 0.103 | S. cerevisiae deletion strains, locus YKL193C, strain SDS22, stronger effect = lower value 0.0889 | S. cerevisiae deletion strains, locus YKL203C, strain TOR2, stronger effect = lower value 0.097 | S. cerevisiae deletion strains, locus YLR113W, strain HOG1, stronger effect = lower value 0.138 | S. cerevisiae deletion strains, locus YLR133W, strain CKI1, stronger effect = lower value 0.0893 | S. cerevisiae deletion strains, locus YLR403W, strain SFP1, stronger effect = lower value 0.00282 | S. cerevisiae deletion strains, locus YML070W, strain DAK1, stronger effect = lower value 0.109 | S. cerevisiae deletion strains, locus YMR001C, strain CDC5, stronger effect = lower value 0.0891 | S. cerevisiae deletion strains, locus YMR205C, strain PFK2 (second series), stronger effect = lower value 0.0877 | S. cerevisiae deletion strains, locus YMR277W, strain FCP1, stronger effect = lower value 0.0919 | S. cerevisiae deletion strains, locus YNL006W, strain LST8, stronger effect = lower value 0.0825 | S. cerevisiae deletion strains, locus YNL020C, strain ARK1, stronger effect = lower value 0.0971 | S. cerevisiae deletion strains, locus YNL161W, strain CBK1, stronger effect = lower value 0.0976 | S. cerevisiae deletion strains, locus YNL183C, strain NPR1, stronger effect = lower value 0.109 | S. cerevisiae deletion strains, locus YNL207W, strain RIO2, stronger effect = lower value 0.0878 | S. cerevisiae deletion strains, locus YNL222W, strain SSU72, stronger effect = lower value 0.0863 | S. cerevisiae deletion strains, locus YNL307C, strain MCK1 (second series), stronger effect = lower value 0.112 | S. cerevisiae deletion strains, locus YOL078W, strain AVO1, stronger effect = lower value 0.0891 | S. cerevisiae deletion strains, locus YOL136C, strain PFK27, stronger effect = lower value 0.0994 | S. cerevisiae deletion strains, locus YOR061W, strain CKA2, stronger effect = lower value 0.0894 | S. cerevisiae deletion strains, locus YOR119C, strain RIO1, stronger effect = lower value 0.108 | S. cerevisiae deletion strains, locus YOR231W, strain MKK1, stronger effect = lower value 0.111 | S. cerevisiae deletion strains, locus YOR329C, strain SCD5, stronger effect = lower value 0.0866 | S. cerevisiae deletion strains, locus YPL031C, strain PHO85, stronger effect = lower value 0.102 | S. cerevisiae deletion strains, locus YPL153C, strain RAD53, stronger effect = lower value 0.0967 | S. cerevisiae deletion strains, locus YPL204W, strain HRR25, stronger effect = lower value 0.1 | S. cerevisiae deletion strains, locus YPL209C, strain IPL1, stronger effect = lower value 0.0841 | S. cerevisiae deletion strains, locus YPL256C, strain CLN2, stronger effect = lower value 0.167 | S. cerevisiae deletion strains, locus YPR025C, strain CCL1, stronger effect = lower value 0.091 | S. cerevisiae deletion strains, locus YPR106W, strain ISR1, stronger effect = lower value 0.0869 | S. cerevisiae deletion strains, locus YPR111W, strain DBF20, stronger effect = lower value 0.09 | S. cerevisiae deletion strains, strain NNK1, stronger effect = lower value 0.0922 | S. cerevisiae deletion strains, strain TSCII, stronger effect = lower value 0.0892
